In the library only some 3.8% were active in any assay of this set; here they are far more common.
Pemphigus Ab inh – inhibitors of pemphigus antibody binding to DSG3, primary screen, biochemical, bead-based, flow cytometry, scFv-GFP. Desmoglein-3 (Homo sapiens), P32926. DSG3-coupled beads, scFv-anti-DSG3-GFP binding; hits give low values. binding (percent of control), % at 10 µM. 0.48% of 310,000 active;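 active = binding more than 3 SD below its plate's average and above zero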;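 also: hits lower antibody fragment binding to DSG3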
PfM18AAP inh – PfM18AAP inhibitors, malaria aminopeptidase, primary screen, biochemical, QFRET, recombinant enzyme; H-Glu-NHMec fluorogenic cleavage; inhibition, % at 7.35 µM; 1.2% of 290,000 active;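 active = inhibition above the campaign mean inhibition over all tested compounds plus 3 SD, cut at about 28% in these data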;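 also: 0% = plate median of test compound wells and 100% = 2 mM ZnCl2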
PAFAH2 inh – PAFAH2 enzyme inhibitors, primary screen, biochemical, fluorescence polarization, human | Platelet-activating factor acetylhydrolase 2, cytoplasmic (Homo sapiens), Q99487 | recombinant PAFAH2, FP-rhodamine activity probe | inhibition, % at 3.39 µM | 0.99% of 340,000 active;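 active = inhibition above the mean over all tested compounds plus 3 SD, cut at about 30% in these data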;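 also: inhibitors block probe labeling of enzyme so polarization drops; 0% = enzyme with DMSO and 100% = wells lacking PAFAH2 protein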
pPAFAH FP inh – pPAFAH enzyme inhibitors, primary screen, biochemical, fluorescence polarization, human; recombinant pPAFAH, FP-rhodamine probe fluorescence polarization; inhibition, % at 3.39 µM; 1.5% of 330,000 active; AID 463082, 2010;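 active = inhibition above the mean inhibition across the screen plus 3 SD, cut at about 25% in these data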;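 also: inhibitors block binding of the rhodamine activity-based probe so polarization drops; 0% = enzyme with DMSO and 100% = wells lacking pPAFAH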
PAFAH1B3 FP inh – PAFAH1B3 enzyme inhibitors, primary screen, biochemical, fluorescence polarization, human; AID 492972, 2010; Platelet-activating factor acetylhydrolase IB subunit alpha1 (Homo sapiens), Q15102; recombinant PAFAH1B3, FP-rhodamine probe; inhibition, % at 3.39 µM; 0.28% of 340,000 active;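 active = inhibition above the screen-wide average of all tested compounds plus 3 SD, cut at about 25% in these data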;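 also: 0% = enzyme with DMSO only and 100% = wells lacking PAFAH1B3 protein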
Target sequence (Q15102 whole entry, looked up): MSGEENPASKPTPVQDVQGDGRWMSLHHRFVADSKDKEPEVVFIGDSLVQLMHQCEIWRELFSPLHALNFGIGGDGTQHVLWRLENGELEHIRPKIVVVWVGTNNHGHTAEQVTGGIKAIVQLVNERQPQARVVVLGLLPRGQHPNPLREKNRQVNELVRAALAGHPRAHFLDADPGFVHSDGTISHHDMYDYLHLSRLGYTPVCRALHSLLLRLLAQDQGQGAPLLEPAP
PAFAH1B2 inh – PAFAH1B2 enzyme inhibitors, primary screen, biochemical, fluorescence polarization, human | recombinant PAFAH1B2, FP-rhodamine activity probe | inhibition, % at 3.39 µM | 1.2% of 340,000 active | AID 492953, 2010;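 active = inhibition above the mean of all tested compounds plus 3 SD, cut at about 24% in these data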;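 also: 0% = enzyme with DMSO and 100% = wells lacking PAFAH1B2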
Target sequence (P68402 whole entry, looked up): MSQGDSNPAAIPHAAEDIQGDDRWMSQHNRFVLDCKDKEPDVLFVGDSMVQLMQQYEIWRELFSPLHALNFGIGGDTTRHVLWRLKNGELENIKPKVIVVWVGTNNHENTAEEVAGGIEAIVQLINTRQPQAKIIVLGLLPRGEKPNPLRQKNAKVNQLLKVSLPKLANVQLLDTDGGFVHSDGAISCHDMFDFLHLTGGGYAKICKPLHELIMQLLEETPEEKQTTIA
Numbers without * were called inactive; . = no result given.

SMILES	Pemphigus Ab inh	PfM18AAP inh	PAFAH2 inh	pPAFAH FP inh	PAFAH1B3 FP inh	PAFAH1B2 inh
Cc1cc(C)n(-c2ccc(C(=O)OCC(=O)Nc3ccc(Cl)c(S(=O)(=O)N(C)C)c3)cc2)n1	98	1	73*	25*	2	-1
Cc1c(S(=O)(=O)N(C)C2CCCCC2)c(=O)n(C)c(=O)n1C	98	.	0	2	7	3
O=C(COC(=O)CN1C(=O)c2ccccc2C1=O)Nc1ccccc1C(F)(F)F	84*	.	.	.	.	.
O=c1ccsn1Cc1ccccc1	100	33*	5	-3	-2	3
CCN(CC(=O)Nc1c(F)cccc1F)C(=O)Cc1ccc2c(c1)CCC2	116	.	-4	6	0	-1
Clc1ccc(OCCSCc2nc3ccccc3[nH]2)cc1	113	4	0	7	1	31*
COC(=O)Cc1c(O)ccn(Cc2ccc(Cl)c(Cl)c2)c1=O	105	-15	7	5	14	28*
COc1cc(C(=O)NNC(=O)c2ccc(F)cc2)ccc1OCC(=O)N1CCOCC1	103	.	-6	-2	5	4
CN(C)C(=O)c1ccc(-c2nnc(OCc3nc4ccccc4n3C)c3ccccc23)cc1	89	.	-4	.	-6	1
Cc1ccc(CS(=O)(=O)CCC(=O)NCc2ccccc2Cl)cc1	101	4	-6	29*	6	8
O=C(CN(Cc1ccccc1)C(=O)CCC(=O)Nc1nccs1)NCC1CCCO1 (stereo unspecified)	0.3*	5	-10	3	4	-3
CC(=O)CCC(=O)N1CCCC(N2CCN(c3cccc(Cl)c3)CC2)C1 (stereo unspecified)	127	4	1	4	-6	0
COc1cc(/C=N/N(C)S(=O)(=O)c2ccc(C)cc2)cc([N+](=O)[O-])c1O	102	3	5	11	3	36*
O=C(/C=C/c1ccccc1)NCCc1c[nH]c2ccccc12	117	.	4	11	11	4
COc1cccc(CNC(=O)CCn2ccc3cc(S(=O)(=O)N4CCC(C)CC4)ccc32)c1	89	6	4	4	7	25*
O=C(CCl)N1c2ccccc2Oc2ccc3ccccc3c21	94	.	30*	.	30*	24
Cc1ccc(C)c(NC(=O)CN(C)C(=O)c2ccc(COc3ccccc3)cc2)c1	97	.	.	.	.	.
CSCCC(NC(=O)c1ccco1)C(=O)NCC1CCCCC1 (stereo unspecified)	100	.	5	-2	-2	-1
CCCCNc1c(-c2cccc(-c3ccc(OC)cc3)c2)nc2ccc(C)cn12	116	.	-8	25*	2	3
COc1ccc(OCc2cccc(C(=O)Nn3cc([N+](=O)[O-])cn3)c2)cc1	98	-4	3	4	-4	29*
C[C@@H]1CN([C@@H](C)CO)C(=O)CCCn2nncc2CO[C@@H]1CN(C)C(=O)Nc1ccc(C(C)(C)C)cc1	103	.	.	.	.	.
Cc1ccc(S(=O)(=O)N2[C@@H](c3ccc(C#N)cc3)C(C(=O)O)=C[C@H]2CC2CCCC2)cc1	95	.	4	2	-1	27*
O=C(COC(=O)CCNS(=O)(=O)c1ccccc1)Nc1ccc(OC(F)F)cc1	100	.	3	22	8	3
O=C(O)C1=CC(=C(c2ccc(O)c(C(=O)O)c2)c2ccc(O)c(C(=O)O)c2)C=CC1=O	.	.	.	66*	.	.
O=C(O)Cn1ccc2cc(S(=O)(=O)N3CCCCC3)ccc21	100	.	.	.	.	.
SMILES	Pemphigus Ab inh	PfM18AAP inh	PAFAH2 inh	pPAFAH FP inh	PAFAH1B3 FP inh	PAFAH1B2 inh
CCCCc1cc(=O)oc2cc(C)cc(OCC(=O)NC(Cc3ccc(Cl)cc3)C(=O)O)c12 (stereo unspecified)	.	0	-1	6	4	30*
O=C(CSc1n[nH]c(-c2ccc(S(=O)(=O)NC3CCCCC3)cc2)n1)N1CCCC1	99	-2	3	28*	10	13
CCOC(=O)c1sc(NN=C(C(=O)OC)C(=O)OC)c(C(=O)OCC)c1C	105	0	7	8	-14	-3
CC(C)(C)c1ccc(/C=N/Nc2ccc(C(=O)O)cc2)cc1	100	-6	16	14	4	12
O=C(CCc1ccccc1)NC(=S)Nc1cccc(C(=O)O)c1	104	0	4	-2	6	7
O=C(NCc1ccccc1)c1nccnc1CO	95	-11	-1	1	4	3
O=C(COC(=O)C12CC3CC(CC(Br)(C3)C1)C2)Nc1cccnc1Cl	105	2	6	0	3	32*
COc1ccc(-n2c(O)c(C=Nc3ccccc3)c3ccccc3c2=O)cc1	106	6	-5	0	-1	-4
COc1ccccc1CNC(=O)COC(=O)Cc1ccc(Cl)cc1	82	-5	1	27*	8	2
CCc1ccc(CC(=S)N2CCOCC2)cc1	86	-10	9	-3	18	2
O=C(c1ccc(Cl)cc1)N1CCN(c2ccc([N+](=O)[O-])c(NCc3cccnc3)c2)CC1	101	9	-4	6	3	1
COc1ccc(N2CCN(S(=O)(=O)CCNC(=O)COc3cccc(OC)c3)CC2)cc1	54*	7	7	11	5	0
CCc1cc2ccccc2nc1SCC(=O)Nc1cc(OC)c(OC)cc1C(=O)O	92	22	16	33*	9	14
CCCCCC(=O)Nc1cc(S(=O)(=O)O)cc2cc(S(=O)(=O)O)cc(O)c12	.	.	57*	.	35*	17
Cc1cccc(Oc2sc(C(=O)c3ccccc3)c(N)c2C#N)c1	.	-2	7	26*	9	5
COC(=O)C1=C/C=C\CN(C(c2ccccc2)c2ccccc2)/C=C\1C(=O)OC	100	.	.	.	.	.
CCOCC(=O)Nc1ccc(C)c(Cl)c1	.	-3	-29	1	7	3
CCCOC(=O)CSc1nc(N)c(C#N)c(CC)c1C#N	13*	-5	-6	3	7	6
CN(Cc1ccc(Cl)cc1Cl)C(=O)Cc1ccc(S(=O)(=O)N2CCOCC2)s1	103	.	.	.	.	.
Cc1csc(=O)n1CC(=O)OCC(=O)Nc1ccc(F)c(F)c1F	102	.	.	.	.	.
O=C(Nc1nc(-c2ccccc2)c(-c2ccccc2)s1)c1ccc(S(=O)(=O)N2CCCC2)cc1	82*	-29	-8	3	0	-3
O=C1C=C(c2n[nH]nc2-c2ccccc2)C[C@@H](c2ccc(F)cc2)C1	102	.	.	.	.	.

From PubChem BioAssay
